# Gli-Sufu antag = Gli-Sufu pathway antagonists, primary screen, luciferase luminescence, Sufu-KO-LIGHT cells, uHTS; Sufu-KO-LIGHT fibroblasts, Gli luciferase reporter luminescence; inhibition, % at 5 µM; 0.74% of 340,000 active; AID 588413, 2011;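 active means inhibition above about 55%, limit read from the data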;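 further: 0% = DMSO-treated cells and 100% = wells with medium but no cells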
# PAX8 inh HTS = inhibitors of PAX8-driven TPO luciferase reporter, primary screen, RMG-I cells, single concentration; SteadyGlo, 24 h; inhibition, % at 12.6 µM; 1.2% of 360,000 active; AID 652154, 2013;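 active means mean replicate inhibition at least 60% with every replicate also reaching 60%; inconclusive means only one of the two criteria is met; inactive means mean below 60% and not all replicates reaching 60%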;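 further: luciferase light reporting Pax8 driven TPO promoter activity; plate controls were median of neutral control wells for no effect and mitoxantrone controls for full effect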
# Shn3 3UTR inh = reduction of Shn3 3'UTR firefly luciferase signal, primary screen, Schnurri-3 inhibitor project, cell-based, Clone20 osteoblasts, set 2. 0.52% of 360,000 active. Clone20 osteoblast Shn3 3'UTR firefly luciferase, 24 h. AID 588674, 2011. inhibition, % at 12.5 µM;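 active means mean inhibition of at least 75% with every replicate also reaching 75%; inconclusive means mean inhibition at least 75% but some replicate below; inactive means mean inhibition below 75%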;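 further: 0% = median of neutral control wells and 100% = pilot-screen positive control compound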
# Mdm2-MdmX inh = inhibitors of human Mdm2-MdmX association, primary screen, cell-based, luminescence, split luciferase, SaOS-2, uHTS; 3% of 330,000 active; inhibition, % at 8 µM; SaOS-2 split-luciferase Mdm2/MdmX complementation; Protein Mdm4 (Homo sapiens) + E3 ubiquitin-protein ligase Mdm2 (Homo sapiens), …;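 active means inhibition of at least 50% at 8 µM in the primary screen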
# CSC inhib = cancer stem cell viability inhibitors, primary screen, luminescence; inhibition, % at 7.5 µM; AID 2717, 2010; 1.1% of 300,000 active; cancer stem cell-like cells viability; in the data active means inhibition above about 75%; inconclusive means no clear call, values can overlap the other calls; tested in HMLE shEcad cells
# Beta cell apopt = inhibitors of cytokine-induced beta cell apoptosis, primary screen, luminescence; INS-1E cytokine-induced death, ATP luminescence, 48 h; percent of positive-control rescue, neutral wells zero; protection from apoptosis, % (concentration not given with the values); 0.8% of 300,000 active; AID 435005, 2010;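 active means Every replicate reaches about 75%, or at least half do and their mean reaches it too, limit read from the data; inconclusive means At least half of replicates reach the limit but their mean does not; inactive means Under half of replicates reach the limit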;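 further: 0% = cytokine-treated negative control wells and 100% = positive control rescue; higher means more ATP so stronger rescue from cytokine killing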
# Mdm2-MdmX conf = Mdm2-MdmX complex disruptors, retested hits, confirmation, luminescence, single concentration; inhibition, % at 8 µM; AID 489028, 2010; shares compounds with Mdm2-MdmX inh; Mdm2-MdmX binding, luminescent assay; 55% of 10,000 active; in the data active means inhibition above about 40%
# Full FLuc ctr = full-length luciferase signal inhibition, confirmation, counter-screen for Mdm2/MdmX interaction inhibitor project, cell-based, single concentration, SaOS-2 | 77% of 6,200 active | inhibition, % at 8 µM | SaOS-2 full-length luciferase counterscreen, luminescence | AID 504607, 2011 | shares compounds with Mdm2-MdmX inh;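 active means mean inhibition at 8 µM reaching about 37%, which flags the compound as non-specific, limit read from the data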;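 further: p53-null SaOS-2 cells with luciferase driven by a doxycycline-inducible promoter; compound on cells about two nights before reading with doxycycline added after day one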
# Starred values were filed as active, the others as inactive; u = inconclusive; x = not tested or not shown. Hits are enriched below; roughly 4% of the tested compounds scored in any of these assays.
SMILES,Gli-Sufu antag,PAX8 inh HTS,Shn3 3UTR inh,Mdm2-MdmX inh,CSC inhib,Beta cell apopt,Mdm2-MdmX conf,others
Cc1ccc(S(=O)(=O)n2cc(-c3ccccc3)c3ccccc32)cc1,19,52,19,63*,99*,15,57*,Full FLuc ctr=82*
CN1CCN(C2Cc3cc(Cl)ccc3Sc3cc(F)ccc32)CC1 (stereo unspecified),10,10,23,54*,101*,x,24,
CCCN1C[C@@H](C)[C@@H](OC)CN(C)C(=O)c2cc(NC(=O)COC)ccc2OC[C@H]1C,x,-4,x,x,x,x,x,
COc1ccc(-c2cc(C(F)(F)F)nc(N)n2)cc1,-29,-5,-20,-2,-17,-2,x,
C[C@H](CO)N1C[C@H](C)[C@@H](CN(C)C(=O)Nc2ccc3c(c2)OCO3)Oc2ccc(NC(=O)CCCN(C)C)cc2C1=O,x,-44,x,x,x,x,x,
CCc1cccc(CC)c1NC(=S)NCCc1c(C)[nH]c2ccccc12,11,12,20,51*,15,-1,29,
Cc1cc(OC(F)F)ccc1NC(=O)Nc1ccc([N+](=O)[O-])cc1,-6,18,2,96*,-28,64,86*,Full FLuc ctr=47*
CC(C)CNc1nnnc2c1sc1nc(N3CCOCC3)c3c(c12)CC(C)(C)SC3,-11,x,-6,35,-6,19,x,
Cn1c(=O)c2c(nc(SCC(=O)N3CCc4ccccc4C3)n2C)n(C)c1=O,-1,x,-3,14,-10,-4,x,
CCCCNC(=O)CO/N=C(\C)c1cc2ccccc2o1,-27,x,-7,-23,-2,-1,x,
COC(=O)[C@@]12CCCCN1[C@H](c1ccc(-c3cccc(Cl)c3)c(OC)c1)[C@@H]1C(=O)N(C)C(=O)[C@@H]12,-1,9,9,73*,10,18,25,
O=C(COC(=O)c1nc(Cl)c(Cl)c(Cl)c1Cl)NCc1ccccc1,2,26,0,54*,x,x,32,
CCCC1=Nc2cc(C(=O)NCCN3CCOCC3)ccc2Sc2ccccc21,4,14,-6,4,23,0,x,
CCn1c(=O)c(C(=O)Nc2ccccc2)c(O)c2ccccc21,-16,-2,4,31,-18,-6,x,
COc1cccc2sc(N(CCN(C)C)C(=O)/C=C/c3cccs3)nc12,4,0,-2,56*,6,3,27,
COC(=O)N1C(=O)[C@@](c2ccc(OC)cc2)(C(C)C)N1C(=O)OC,6,x,-14,51*,10,-8,28,
Cc1sc2ncnc(NCC(c3ccccc3)N(C)C)c2c1C (stereo unspecified),8,3,11,-19,8,9,x,
N/C(=N\OC(=O)Cc1ccccc1)c1ccc(Br)cc1,-25,-91,-35,-30,0,x,x,
COc1ccc(/C=N/NC(=S)Nc2cc(S(=O)(=O)N3CCOCC3)ccc2N2CCOCC2)cc1O,17,10,19,51*,29,8,45*,Full FLuc ctr=83*
N#CC1=C2SCC(O)(c3ccccc3)N2C(=O)CC1c1cccs1 (stereo unspecified),30,x,19,x,x,x,x,
Cc1noc(C)c1S(=O)(=O)Nc1ccc2c(c1)C(=O)N([C@@H](C)CO)C[C@H](C)[C@H](CN(C)Cc1ccc(C(F)(F)F)cc1)OCCCC[C@@H](C)O2,x,36,x,x,x,x,x,
O=C(Nc1nnc(SCc2ccc(F)cc2)s1)C1CC(=O)N(c2ccc3c(c2)OCCO3)C1 (stereo unspecified),-8,1,12,0,-15,-9,x,

# From PubChem
